KLK7 zymogen act – proKLK7 zymogen activators, primary screen, biochemical, fluorescence intensity; 370,000 compounds, 0.9% hits; purified proKLK7, EDANS-DABCYL substrate fluorescence; 100% is mature enzyme control, 0% vehicle; activation, % at 7 µM; Kallikrein-7 (Homo sapiens), P49862;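 active = activation above the mean of all tested compounds plus 3 SD, computed per campaign excluding outliers beyond control limits, cut at about 13% in these data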
ADAM10 inh – human ADAM10 inhibitors, primary screen, biochemical, QFRET, HTS | Disintegrin and metalloproteinase domain-containing protein 10 (Homo sapiens), O14672 | recombinant ADAM10, EDANS/DABCYL FRET peptide cleavage, 3 h | inhibition, % at 7 µM | 370,000 compounds, 0.62% hits;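 active = inhibition above a per-campaign cutoff equal to the mean of compounds falling between control-based bounds plus 3 SD, cut at about 20% in these data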;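 also: 0% = DMSO wells while the 100% control is not disclosed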
GRIN3A LBD mod – binders of NR3A ligand-binding domain, primary screen, biophysical, differential scanning fluorimetry, uHTS; NR3A LBD differential scanning fluorimetry, Tm shift; 0% = protein alone, 100% = glycine-bound protein; Tm shift relative to glycine control, % at 25 µM; Glutamate receptor ionotropic, NMDA 3A (GRIN3A) ligand-binding domain; AID 1259313, 2017; 340,000 compounds, 2.5% hits;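 active = melting temperature shift of at least 10% of the positive control shift, at one fixed dose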
FAS TE block – FAS thioesterase domain inhibitors, primary screen, biochemical, fluorescence intensity, uHTS | 360,000 compounds, 0.67% hits | Fatty acid synthase (Homo sapiens), P49327 | AID 602261, 2012 | inhibition, % at 15 µM | recombinant FAS-TE, OMFH fluorogenic substrate, fluorescence endpoint;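 active = compounds whose normalised, plate-corrected inhibition of enzyme fluorescence in the single-dose primary screen is 50% or more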;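 also: 0% = DMSO with enzyme and 100% = substrate without enzyme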
ADAM17 inh – ADAM17 inhibitors, primary screen, biochemical, QFRET; Disintegrin and metalloproteinase domain-containing protein 17 (Homo sapiens), P78536; AID 720648, 2013; recombinant ADAM17, EDANS/DABCYL FRET peptide cleavage; 370,000 compounds, 0.83% hits; inhibition, % at 6.95 µM;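 active = inhibition above the mean of compounds lying between control limits plus 3 SD, set per campaign, cut at about 8.5% in these data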;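 also: 0% = DMSO-only wells as the low control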
proKLK7 act conf – proKLK7 zymogen activators, confirmation, biochemical, fluorescence intensity, triplicate. shares compounds with KLK7 zymogen act. purified proKLK7, EDANS-DABCYL substrate fluorescence; scaled: vehicle 0, mature enzyme 100. activation, % at 7 µM. 3,200 compounds, 68% hits. AID 686949, 2013;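 active = activation, as change over the incubation, above the mean of all tested compounds plus 3 SD, cut at about 13% in these data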
EDANS interfere – EDANS-DABCYL substrate optical interference, artefact control for kallikrein-7 zymogen activator project, biochemical, fluorescence intensity, high throughput; shares compounds with KLK7 zymogen act; no enzyme, 4 h; solvent 0%, active enzyme control 100%; activation, % at 7 µM; 3,200 compounds, 80% hits;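 active = activation above the all-compound mean plus 3 SD, ignoring values outside control-based bounds, cut at about 4.8% in these data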;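 also: value is the 4 h activation minus the activation read at time zero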
* hit, by the source's call. The list is not random: actives were taken first. Their share in the collection is about 4.6%.

For CCc1cc2c(=O)nc3n(c2s1)Cc1ccccc1/C3=C(/O)c1ccc(F)cc1 the results were KLK7 zymogen act 23*, ADAM10 inh -69, FAS TE block -3, ADAM17 inh -15, proKLK7 act conf 65* and EDANS interfere 68*.
`CCN(CC)Cc1c(O)ccc2c(=O)c(-c3ccc(Cl)cc3)coc12` gave KLK7 zymogen act 29*, ADAM10 inh inactive, GRIN3A LBD mod -1, FAS TE block -2, ADAM17 inh -301, proKLK7 act conf 33* and EDANS interfere 31*.
Screening COc1ccc(-c2csc(C(C)(O)c3cccc(OC)c3)n2)cc1 (stereo unspecified) returned KLK7 zymogen act 0, ADAM10 inh 2, FAS TE block 13 and ADAM17 inh 0.
For COc1ccccc1N1C(=O)c2ccccc2NC1c1cc(OC)c(OC)c(OC)c1 (stereo unspecified) the results were KLK7 zymogen act 23*, ADAM10 inh inactive, GRIN3A LBD mod -2, FAS TE block -3, ADAM17 inh -393, proKLK7 act conf 14* and EDANS interfere 15*.
CCOC(=O)Cc1c(C)c2c(O)cc(O)cc2oc1=O was read as KLK7 zymogen act 76*, ADAM10 inh inactive, GRIN3A LBD mod -3, FAS TE block -8, ADAM17 inh inactive, proKLK7 act conf 62* and EDANS interfere 64*.
Cc1ccccc1OCc1nc(-c2ccccc2)no1 was read as KLK7 zymogen act 0, ADAM10 inh 0, GRIN3A LBD mod 2, FAS TE block 13 and ADAM17 inh -2.
`COc1ccc2cc(C(C)=O)c(=O)oc2c1` gave KLK7 zymogen act -1, ADAM10 inh -152, GRIN3A LBD mod 1, FAS TE block -10 and ADAM17 inh -57.
For NC(=O)c1sc2nc(-c3cccnc3)ccc2c1N the results were KLK7 zymogen act 0, ADAM10 inh 0, GRIN3A LBD mod 0, FAS TE block -5 and ADAM17 inh -3.
Screening Cc1ccc(-c2cn3nc(C)c(C)nc3n2)cc1 returned KLK7 zymogen act 55*, ADAM10 inh inactive, GRIN3A LBD mod -4, FAS TE block -10, ADAM17 inh inactive, proKLK7 act conf 59* and EDANS interfere 56*.
C[C@@H]1ON(C)[C@H]2C[C@H]3c4[nH]c5ccccc5c4CCN3C(=O)[C@@H]12 was read as KLK7 zymogen act 15*, ADAM10 inh inactive, FAS TE block -10, ADAM17 inh -204, proKLK7 act conf 3 and EDANS interfere 2.
`CS(=O)(=O)Nc1ccc(C2=NN(C(=O)CCCC(=O)O)C(c3cccs3)C2)cc1` (stereo unspecified) gave KLK7 zymogen act 26*, ADAM10 inh inactive, GRIN3A LBD mod 1, FAS TE block -3, ADAM17 inh inactive, proKLK7 act conf 48* and EDANS interfere 74*.
`Cc1ccccc1NC(=O)COc1ccc2c(c1)OC(C)(C)CC2=O` gave KLK7 zymogen act 0, ADAM10 inh 2, GRIN3A LBD mod 2, FAS TE block -4 and ADAM17 inh -3.
`C#CCNC(=O)C[C@H]1C[C@@]2(C(=O)OC)C(=C[C@H](C(C)C)O[C@@H]2C2CC2)N(CCc2ccc(OC)c(OC)c2)C1=O` gave KLK7 zymogen act 0, ADAM10 inh 3 and ADAM17 inh 0.

Screening results: PubChem, several laboratories
